# In PubChem BioAssay AID1430 (University of Pittsburgh Molecular Library Screening Center, 2008):
# Out of some 220,000 compounds screened, about 240 (0.11%) were called active. The sample holds actives, similar compounds and a random draw of the others, so the mix is not that of the screen.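 How the source made its calls: active means inhibition of 50% or more in the single-dose primary screen; inactive means inhibition below 50%.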
# System: hexokinase 1 [Trypanosoma brucei]
# Assay: TbHK1 enzyme activity blockers – biochemical, G6PDH-coupled NADH absorbance, MLSCN library, primary screen (AID 1430)
# Details: recombinant TbHK1, G6PDH-coupled NADH A340; at 10 µM; stronger effect = higher value
row,Compound,inhibition
1,C/C(=N/NC(=O)c1cc(Cl)ccc1O)C12CC3CC(CC(C3)C1)C2,-5.54% (inactive)
2,Nc1nnc(SCC(=O)NC2CCCc3ccccc32)s1 (stereo not given),-14.9% (inactive)
3,COCCNC(=O)c1ccc(-n2c(SCc3cccnc3)nc3ccccc3c2=O)cc1,-6.28% (inactive)
4,Cn1nc(C(F)(F)F)cc1-c1ccc(/C=C(\C#N)C(=O)c2cccc(C(F)(F)F)c2)s1,20.2% (inactive)
5,C/C(CC1CC(C)(C)OC1=O)=N/Nc1nc(-c2ccccc2)cs1 (stereo not given),-4.91% (inactive)
6,COc1cc(Cl)c(C)cc1NC(=O)[C@@H]1CCCN1C(=O)c1cccs1,-2.99% (inactive)
7,CCN(CC(=O)Nc1ccc(Cl)c(S(=O)(=O)N(C)C)c1)Cc1nc2ccccc2c(=O)[nH]1,-2.75% (inactive)
8,Cc1ccc(C)c(NC(=S)NNC(=O)c2csc(C)c2)c1,3.89% (inactive)
9,Cc1ccc(-n2c(C)cc(C(=O)CSc3nnc4ccccn34)c2C)cc1,-7.8% (inactive)
10,Cn1cc(/C=C/C(=O)N2CCCC(C(=O)c3ccc(C(F)(F)F)cc3)C2)cn1 (stereo not given),-9.79% (inactive)
11,O=[N+]([O-])c1cc(S(=O)(=O)N2CCCC2)ccc1NN=C1CCCC1,36.1% (inactive)
12,COCCNc1cc(NCCOC)c([N+](=O)[O-])cc1[N+](=O)[O-],-26.9% (inactive)
13,O=S(=O)(Nc1ccc2cn[nH]c2c1)c1ccccc1,-2.67% (inactive)
14,Cc1cccc(C)c1NC(=O)C(c1ccccc1)N1CC(=O)Nc2ccccc21 (stereo not given),3.26% (inactive)
15,CC1Cc2ccccc2N1C1=CC(=O)CC(C)(C)C1 (stereo not given),-58.2% (inactive)
16,CC(C)[C@H](NC(=O)c1ccc(F)cc1)C(=O)OCC(=O)NC(=O)c1cccn1C,-0.221% (inactive)
17,C/C(=N\Nc1cccc(C(=O)O)c1)c1ccc2c(c1)Nc1ccccc1S2,-4.39% (inactive)
18,CC(O)c1nc2c(c(=O)n(C)c(=O)n2C)n1C (stereo not given),-12.1% (inactive)
19,O=S(=O)(NC1CCCCC1)c1ccc(F)c2ccccc12,2.7% (inactive)
20,COC(=O)c1cccc([N+](=O)[O-])c1CS(=O)(=O)c1ccc(C)cc1,-5.68% (inactive)

row,Compound,inhibition
1,CCCc1nc(-c2cc3cc(C)ccc3[nH]c2=O)no1,-10.1% (inactive)
2,Cc1csc(=Nc2ccccc2)n1CCO,-4.03% (inactive)
3,O=C(c1ccc2ccccc2n1)N1CCN(c2ccccc2Cl)CC1,-6.88% (inactive)
4,O=C(Nc1ccc(N2C(=O)c3cccc4cccc(c34)C2=O)cc1)c1ccc(N2CCCCC2)c([N+](=O)[O-])c1,-9.23% (inactive)
5,Cc1ccc(CNC(=O)COc2ccc(S(=O)(=O)NC(C)C)cc2)cc1,-6.99% (inactive)
6,O=C(NCCN1CCOCC1)c1cc(Sc2cccc(Cl)c2)nc2ccccc12,-12.6% (inactive)
7,Cc1ccc(C(=O)N/C(=C\c2ccco2)C(=O)N2CCSCC2)cc1C,-18.1% (inactive)
8,CCc1cccc2c3c([nH]c12)C(CC)(CC(=O)O)OCC3 (stereo not given),-3.41% (inactive)
9,CCOC(=O)/C(=N\Nc1ccccc1Cl)N(C)C1CCS(=O)(=O)C1 (stereo not given),-29.3% (inactive)
10,COc1ccc(C(=O)NNc2cc(C)nc(NNC(=O)c3ccc(OC)cc3)n2)cc1,-5.16% (inactive)
11,O=c1c(-c2ccccc2)cnc2n1CCS2,-3.12% (inactive)
12,Cc1c(Cl)c([N+](=O)[O-])nn1Cc1ccc(C(=O)N/N=C\c2cc(Cl)ccc2O)o1,0.728% (inactive)
13,COc1cc(CN(C)Cc2nc3cc(C(F)(F)F)ccc3c(=O)[nH]2)ccc1OC(F)F,1.94% (inactive)
14,O=C(NN=C1CCC(=NNC(=O)c2cccnc2)CC1)c1cccnc1,-1.3% (inactive)
15,CN(CC#CCC(c1ccccc1)c1ccccc1)C(C)(C)C,-4.21% (inactive)
16,Cc1ccc(Nc2nc(CSc3nnc(-c4ccncc4)n3-c3ccccc3C)cs2)cc1,-6.74% (inactive)
17,Cc1ccc(S(=O)(=O)N(C)C)cc1NC(=O)/C=C/c1cccs1,5.08% (inactive)
18,Cc1onc(C(=O)NCc2ccc(F)cc2)c1[N+](=O)[O-],-2.07% (inactive)
19,CC(=O)Nc1ccc(S(=O)(=O)N(CCc2ccccc2)CC(=O)N/N=C/c2ccc(C(=O)O)cc2)cc1,-12.9% (inactive)
20,COC(=O)Nc1ccc(S(=O)(=O)N2CCN(CCN3C(=O)C4C5C=CC(C5)C4C3=O)CC2)cc1 (stereo not given),1% (inactive)

row,Compound,inhibition
1,COc1ccc(OCC(O)CNC(=O)Nc2ccc(Cl)cc2)cc1 (stereo not given),2.73% (inactive)
2,COc1ccc(OC)c(NC(=O)N[C@H](Cc2ccccc2)C(=O)NN)c1,-2.36% (inactive)
3,CCOc1ccccc1C(=O)NC1CC2CCCC(C1)N2Cc1ccccc1 (stereo not given),3.91% (inactive)
4,COC(=O)C1CCN(C(=O)c2cc(=O)[nH]c3ccccc23)CC1,-8.77% (inactive)
5,N#Cc1ccc(Oc2ccc(C(F)(F)F)cc2NC(=O)c2ccc(F)cc2)cc1,-2.47% (inactive)
6,O=C(/C=C/c1ccccc1)Oc1coc(CSc2ncccn2)cc1=O,-1.22% (inactive)
7,COCCCNc1nc2c(-c3cccc(C(F)(F)F)c3)nnn2c2ccccc12,-3.92% (inactive)
8,COC(C[C@H](O)CC(=O)COCc1ccccc1)OC,-5.95% (inactive)
9,Cc1ccc(NC(=O)Cn2c(=O)n(CCC(=O)NC3CCN(Cc4ccccc4)CC3)c(=O)c3ccccc32)cc1,1.82% (inactive)
10,CCOCCCNC(=O)C(NC(=O)c1ccccc1O)c1ccccc1 (stereo not given),-9.74% (inactive)
11,O=S(=O)(NCc1ccco1)c1cnc(Cl)c(Cl)c1,8.75% (inactive)
12,Cc1ccc(S(=O)(=O)NC(=O)Nc2nc(-c3ccc(F)c(F)c3)cs2)cc1,-8.79% (inactive)
13,O=C(Cn1cnc([N+](=O)[O-])n1)NCCc1ccccc1,-4.47% (inactive)
14,CC1(C)CC(=O)C=C(NCCCNC2CCCCC2)C1,58.6% (active)
15,Cc1ccc(-c2nc(SCC(=O)Nc3ccccc3OC(F)F)c3c(C)c(C(=O)O)sc3n2)cc1,-36.7% (inactive)
16,COc1ccccc1NC(=O)CC(NCCN(C)C)C(=O)O (stereo not given),-1.3% (inactive)
17,COC(=O)C(C(=O)Nc1cccc(C)n1)C1CCCCCC1 (stereo not given),5.11% (inactive)
18,Cc1ccc(-c2csc(NC(=O)c3cnccn3)n2)cc1C,-12.7% (inactive)
19,O=C(O)c1ccc(N=NN2CCOCC2)cc1,11.7% (inactive)
20,CCOC(=O)C1CCN(C(=O)C2(NC(=O)Nc3cccc(F)c3)CCCCC2)CC1,-1.28% (inactive)
